AI-2 QS modul = Vibrio harveyi AI-2 quorum sensing modulation; Vibrio harveyi JMH597 AI-2 luminescence/OD600 ratio, 9 h; active compounds read low; strain lacks LuxN and CqsS sensors; 0 = neutral-control median; activity change, % at 7.5 µM; 300,000 compounds, 0.4% hits; AID 2094; in the data active means activity change below about -75%, passing the limit was not always enough; inconclusive means no clear call, values can overlap the other calls;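 further: luminescence divided by OD600 gain over 9 h not by final OD600 alone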
ALR inh = blocks human ALR sulfhydryl oxidase activity; P55789; purified ALR, DTT oxidation, H2O2 HRP-luminol luminescence; inhibition, % (concentration not given with the values); 290,000 compounds, 3.8% hits;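 active means mean replicate inhibition above about 79%, with every replicate also reaching it, limit read from the data; inconclusive means only one of the two criteria met; inactive means mean below limit and not every replicate reaching it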
Target sequence (P55789 whole entry, looked up): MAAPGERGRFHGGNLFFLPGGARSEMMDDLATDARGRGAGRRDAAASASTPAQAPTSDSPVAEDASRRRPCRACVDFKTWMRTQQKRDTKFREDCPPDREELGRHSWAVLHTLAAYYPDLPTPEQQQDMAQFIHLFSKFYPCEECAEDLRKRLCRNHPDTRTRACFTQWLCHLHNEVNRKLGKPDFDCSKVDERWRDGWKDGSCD
HIF act = HIF pathway transcriptional activation | 300,000 compounds, 0.32% hits | AID 1910 | activation, % at 7.5 µM (by protocol) | U2OS HRE-luciferase reporter, luminescence; normalized: DMSO 0%, desferrioxamine 100%;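 active means mean activation of at least 10% of the iron chelator positive control signal, with at least half of replicates also reaching 10%; inconclusive means mean and replicate majority disagree about reaching 10%; inactive means mean and most replicates under 10%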
SUMO Mot1 rescue = blocks SUMOylation pathway, rescuing yeast Mot1-301 growth | AID 2716 | growth rescue, % at 18.8 µM | S. cerevisiae Mot1-301 growth rescue, ATP luminescence, 38.5C; percent above DMSO median, 100 means doubled | 320,000 compounds, 1% hits;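 active means every valid replicate shows activation above 250% relative to neutral control wells; inactive means the rest, any valid replicate at or below 250%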;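 further: OY570 slx delta 5 strain wells were the positive control but not used for scaling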
Numbers without * were called inactive; i = inactive; u = inconclusive; x = no result shown. In the library only some 4.8% were active in any assay of this set; here they are far more common.

SMILES	AI-2 QS modul	ALR inh	HIF act	SUMO Mot1 rescue
O=C(CSc1ccc(-c2ccccn2)nn1)NCc1ccc(Cl)cc1	41	0	0	-25
CCOC(=O)c1c(C)c[nH]c1C	-1	0	0	-2
COc1ccccc1N1CCN(C2CCCN(C(=O)CCc3c(C)noc3C)C2)CC1 (stereo unspecified)	8	94*	-1	-8
CN(/N=C/c1ccc2c(c1)OCO2)c1ccccc1	15	85*	2	5
CCS(=O)(=O)Nc1ccc(-c2cc(-c3ccccc3)c3cc(C)ccc3n2)cc1	15	89*	0	-6
CCCOc1cccc(C2C(C(=O)c3ccco3)=C(O)C(=O)N2CCCn2ccnc2)c1 (stereo unspecified)	29	5	39*	-5
COc1cc(/C=C/C(=O)OCC(=O)N2CC3(C)CC2CC(C)(C)C3)ccc1O (stereo unspecified)	31	99*	-3	-20
Cc1ccc(-c2nnn(CC(=O)N(CC3CCCO3)C(C(=O)NCC3CCCO3)c3ccc(F)cc3)n2)o1 (stereo unspecified)	29	-4	0	4
CC1CCCCN1C(=O)CN1C(=O)c2ccccc2S1(=O)=O (stereo unspecified)	5	-3	0	-11
Cc1ccc(CN2CCSc3ccc(C(=O)NCCCN4CCN(C)CC4)cc32)cc1	-12	98*	0	-5
O=C1SC(SCc2ccccc2Cl)=N/C1=C\c1ccc(C(=O)O)cc1	23	101*	3	-16
[O-][n+]1c2ccccc2[n+]([O-])c2cc(O)ccc21	-2	37	-1	12
N#C/C(=C\c1cc(Cl)c(OCc2ccc(Cl)cc2)c(Cl)c1)C(N)=O	6	2	2	6
COc1ccccc1-n1c(SCC(=O)Nc2cccc3ccccc23)nc(O)cc1=O	18	98*	0	-13
CSc1ccccc1C(=O)NC1CCCc2ccccc21 (stereo unspecified)	17	x	0	5
O=c1c(C=NCc2cccnc2)c(C(F)(F)F)[nH]n1-c1nc2ccccc2s1	33	99*	-1	-7
COc1cc(N=Cc2c(CO)cnc(C)c2O)cc(OC)c1OC	1	99*	-1	-8
COC(=O)/C(=C(/F)SCC(C)=O)C(F)(F)F	-2	-20	91*	-1
COc1ccc(Cl)cc1NC(=O)Nc1ccc(C(=O)N2CCOCC2)cc1	26	3	1	-7
CCOC(=O)c1cc2c(OC)ccc(OC)c2n1CC(=O)c1ccccc1	10	-14	0	0
COc1ccccc1N(Cc1ccccc1)S(=O)(=O)c1cccc(C(=O)N2CCCCC2)c1	x	-5	x	5
Clc1cccc(N2CCN(Cc3nnc(-c4ccccc4)o3)CC2)c1	13	3	0	-1
Oc1ccccc1N1CCN(CC(O)COCc2ccccc2Cl)CC1 (stereo unspecified)	10	99*	-1	i
CN(CCNC(=O)C1CCN(S(=O)(=O)N2CCOCC2)CC1)CCc1ccccc1	12	0	0	9
CC(Oc1cccc(Cl)c1)C(=O)N(C)CC(=O)Nc1ccc(N2CCOCC2)cc1 (stereo unspecified)	28	93*	0	-3
SMILES	AI-2 QS modul	ALR inh	HIF act	SUMO Mot1 rescue
O=C(COC(=O)[C@@H]1CC(O)CN1S(=O)(=O)c1ccc2c(c1)OCCO2)Nc1cc(F)ccc1F (stereo partly specified)	x	-1	x	-3
Cc1ccccc1-c1nc(CS(=O)CC(=O)NCc2ccc3c(c2)OCO3)c(C)o1 (stereo unspecified)	15	98*	0	20
Cc1cc(C)nc(NS(=O)(=O)c2ccc(NC(=O)c3ccc(O)cc3O)cc2)n1	13	99*	-1	1
CN(CC(=O)NCCc1ccc(Cl)cc1)S(=O)(=O)c1cccs1	x	3	1	1
COc1ccc(NC2CCCN(C(=O)c3csc(C(C)C)n3)C2)cc1OC (stereo unspecified)	9	99*	-1	-1
COc1ccc(C(=O)Nc2ccccc2)cc1NC(=O)c1ccc([N+](=O)[O-])cc1	x	-1	1	11
Cn1c(SCC(=O)Nc2ccc3c(c2)OCCO3)nnc1-c1ccncc1	17	x	0	56
O=C(COC(=O)/C=C/c1ccc([N+](=O)[O-])cc1)NCC1CCCO1 (stereo unspecified)	29	95*	0	-5
Nn1c(SCc2cn3ccccc3n2)nnc1-c1ccncc1	23	-1	0	6
COc1cccc(NC(=O)N2CCN(c3cccc(C)c3)C(C)C2)c1 (stereo unspecified)	24	99*	0	x
CCN(CC)Cc1c(C(=O)N/N=C/c2cccc(OCc3cccc(Cl)c3)c2)nnn1-c1nonc1N	22	-4	1	4
COC(=O)c1ccc(N2CCCCC2)c(NC(=O)c2ccco2)c1	18	38	0	44
COc1cc(/C=C(/NC(=O)c2ccccc2)C(=O)Nc2ccc(O)cc2)c([N+](=O)[O-])cc1OC	13	99*	0	14
COC(=O)c1ccc(NC(=O)c2ccc(C)cc2)o1	16	98*	1	-29
COc1ccccc1OCC(=O)Nc1ccc(S(=O)(=O)Nc2cc(C)on2)cc1	16	89*	-26	-31
COC(=O)c1[nH]c2ccc(C)cc2c1NS(=O)(=O)c1ccc(F)c(C)c1	8	30	0	164
C#CCN1C(=O)S/C(=C\c2ccc(-c3ccc(C(=O)O)cc3C)o2)C1=O	18	90*	1	4
CC(C)(CNC(=O)c1ccc(NS(=O)(=O)c2ccc(F)c(F)c2)cc1)N1CCOCC1	6	-4	-1	250
COc1cc(C(=O)Nc2ccc(N(C)C)cc2)c([N+](=O)[O-])cc1OC	21	89*	2	-9
CS(=O)(=O)N(CC(=O)N1CCN(c2ccccc2)CC1)c1cccc(Br)c1	17	31	0	-10
O=C(N/N=C\c1ccccc1)c1cccc(C(=O)N/N=C\c2ccccc2)n1	12	7	-1	-30
Nc1sc(-c2ccccc2)n[n+]1Cc1cccc2cccnc12	-88*	x	2	92
COc1ccc(NC2CCCN(C(=O)c3cccc(C)n3)C2)cc1OC (stereo unspecified)	18	u	0	x
O=C(Nc1ccccn1)C1CCN(c2ncnc3c2nc2n3CCCCC2)CC1	x	-3	0	283
CCOC(=O)C1=C(COC(=O)CCOc2ccc(C)cc2)NC(=O)NC1C (stereo unspecified)	-27	19	0	3
SMILES	AI-2 QS modul	ALR inh	HIF act	SUMO Mot1 rescue
O=C1c2ccccc2C(=O)N1Cc1ccc2c(c1)OCO2	18	x	0	18
Cc1cc(O)ccc1Nc1nc(-c2sc(N)nc2C)cs1	17	85*	x	1
CC(C)(C)NC(=O)CN(C(=O)CNS(=O)(=O)c1ccc(Cl)cc1)c1ccc2c(c1)OCCO2	2	-4	0	699
CCCN1C(=O)c2ccccc2NC1c1ccc(OC)cc1OC (stereo unspecified)	-16	2	0	24
Cc1ccc(C(=O)NCCCNC(=O)COc2ccc(C)c(C)c2)cn1	-3	2	1	289*
COc1cc(OC)c(NC(=O)CCNS(=O)(=O)c2ccc3c(c2)CC(C)N3C(C)=O)cc1Cl (stereo unspecified)	31	-21	1	4
CCC(=O)NC(c1cccs1)c1ccc2cccnc2c1O (stereo unspecified)	u	x	196*	-17
COc1cccc(N2C(=O)CC(Nc3ccc(N4CCOCC4)cc3)C2=O)c1 (stereo unspecified)	25	99*	0	-31
COc1cccc(-c2nc(CS(=O)CC(=O)NCc3ccc4c(c3)OCO4)c(C)o2)c1 (stereo unspecified)	22	99*	0	5
CCOC(=O)c1c(NC(=O)C2C3C=CC(C3)C2(C)C(=O)O)sc2c1CCCC2 (stereo unspecified)	41	91*	0	4
CCc1ccc(CN2CCC(Oc3ccc(C(=O)N4CCCC4)cc3)CC2)cc1	7	-2	-1	12
O=C1N=C(N2C=CC(=C3C=CNC=C3)C=C2)/C(=C/N=NC(=O)c2ccccc2)S1	11	x	-1	-4

Screening data deposited in PubChem by Broad Institute.
